# Laboratory results reported in the supplement of paper PMC6607015.
# Structures can show the parent of a compound that is named as a salt.
# How the values were obtained:
# Settings in all cases: compound concentration in added solution (µM; 5 µl added to 20 µl cells): 10; 18 h
# A431 [1] = experiment: LBPA endosome anti-LBPA integrated intensity (sum per cell), Z-score; higher = more LBPA staining
# How it was run: (§1)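 After 18 h on 5 µl of 10 µM compound solution in duplicate 384-well imaging plates, HeLa MZ or A431 cells, seeded at 3,500 per well in 20 µl, were fixed with 4% PFA. They were then labelled with 6C4 anti-LBPA antibody, filipin, propidium iodide and CellTracker green, and four 20× fields were recorded per well. Integrated LBPA or filipin intensity per cell, whole-cell or within LBPA endosomes, came from MetaXpress segmentation and was normalised to Z-scores in AcuityXpress.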
# HeLa MZ [2] = experiment: as above
# How it was run: as §1
# A431 [3] = experiment: whole-cell filipin (free cholesterol) integrated intensity, Z-score; higher = more cholesterol staining
# How it was run: as §1
# HeLa MZ [4] = experiment: as above
# How it was run: as §1
# A431 [5] = experiment: filipin (cholesterol) integrated intensity within LBPA endosomes, Z-score; higher = more cholesterol in LBPA endosomes
# How it was run: as §1
# HeLa MZ [6] = experiment: as above
# How it was run: as §1
smiles,measurement,setting,value
O=C(O)CNC(=O)C(CS)Cc1ccccc1 (centres undefined) [Thiorphan],LBPA endosome anti-LBPA integrated intensity (z-score),A431 [1],-0.785
same,LBPA endosome anti-LBPA integrated intensity (z-score),HeLa MZ [2],-1.92
same,whole-cell filipin (z-score),A431 [3],-0.897
same,whole-cell filipin (z-score),HeLa MZ [4],-0.571
same,filipin (z-score),A431 [5],-0.691
same,filipin (z-score),HeLa MZ [6],-0.682
C[C@H](CCC(=O)O)[C@H]1CC[C@H]2[C@@H]3[C@H](O)C[C@@H]4C[C@H](O)CC[C@]4(C)[C@H]3CC[C@]12C [Chenodiol],LBPA endosome anti-LBPA integrated intensity (z-score),A431 [1],-0.496
same,LBPA endosome anti-LBPA integrated intensity (z-score),HeLa MZ [2],-1.46
same,whole-cell filipin (z-score),A431 [3],-0.897
same,whole-cell filipin (z-score),HeLa MZ [4],-0.999
same,filipin (z-score),A431 [5],-0.575
same,filipin (z-score),HeLa MZ [6],-0.773
"O=C1C(O)=C(O)C(=O)C(O)=C1O [Tetrahydroxy-1,4-quinone monohydrate]",LBPA endosome anti-LBPA integrated intensity (z-score),A431 [1],-0.376
same,LBPA endosome anti-LBPA integrated intensity (z-score),HeLa MZ [2],0.48
same,whole-cell filipin (z-score),A431 [3],-0.203
same,whole-cell filipin (z-score),HeLa MZ [4],-0.164
same,filipin (z-score),A431 [5],-0.404
same,filipin (z-score),HeLa MZ [6],-0.442
NC(=O)c1ncn([C@@H]2O[C@H](CO)[C@@H](O)[C@H]2O)n1 [Ribavirin],LBPA endosome anti-LBPA integrated intensity (z-score),A431 [1],-0.391
same,LBPA endosome anti-LBPA integrated intensity (z-score),HeLa MZ [2],-0.778
same,whole-cell filipin (z-score),A431 [3],-0.377
same,whole-cell filipin (z-score),HeLa MZ [4],-0.839
same,filipin (z-score),A431 [5],-0.376
same,filipin (z-score),HeLa MZ [6],-0.688
COc1ccc2c3c1O[C@H]1C[C@@H](O)C=C[C@@]31CCN(C)C2 [Galanthamine hydrobromide],LBPA endosome anti-LBPA integrated intensity (z-score),A431 [1],-0.594
same,LBPA endosome anti-LBPA integrated intensity (z-score),HeLa MZ [2],-0.476
same,whole-cell filipin (z-score),A431 [3],-0.752
same,whole-cell filipin (z-score),HeLa MZ [4],-0.607
same,filipin (z-score),A431 [5],-0.584
same,filipin (z-score),HeLa MZ [6],-0.496
NS(=O)(=O)c1cc2c(cc1Cl)NC(CC1CCCC1)NS2(=O)=O (centres undefined) [Cyclopenthiazide],LBPA endosome anti-LBPA integrated intensity (z-score),A431 [1],-0.58
same,LBPA endosome anti-LBPA integrated intensity (z-score),HeLa MZ [2],-0.971
same,whole-cell filipin (z-score),A431 [3],-0.203
same,whole-cell filipin (z-score),HeLa MZ [4],-0.467
same,filipin (z-score),A431 [5],-0.442
same,filipin (z-score),HeLa MZ [6],-0.628
CCC[C@@H]1C[C@@H](C(=O)N[C@@H]([C@H]2O[C@H](SC)[C@H](O)[C@@H](O)[C@H]2O)[C@H](C)Cl)N(C)C1 [Clindamycin hydrochloride],LBPA endosome anti-LBPA integrated intensity (z-score),A431 [1],-0.543
same,LBPA endosome anti-LBPA integrated intensity (z-score),HeLa MZ [2],-0.18
same,whole-cell filipin (z-score),A431 [3],-0.979
same,whole-cell filipin (z-score),HeLa MZ [4],-0.574
same,filipin (z-score),A431 [5],-0.567
same,filipin (z-score),HeLa MZ [6],-0.563
CCC1(C)CC(=O)NC1=O (centres undefined) [Ethosuximide],LBPA endosome anti-LBPA integrated intensity (z-score),A431 [1],-0.426
same,LBPA endosome anti-LBPA integrated intensity (z-score),HeLa MZ [2],-0.83
same,whole-cell filipin (z-score),A431 [3],-0.448
same,whole-cell filipin (z-score),HeLa MZ [4],-0.207
same,filipin (z-score),A431 [5],-0.393
same,filipin (z-score),HeLa MZ [6],-0.464
CN(C)CCOC(c1ccc(Cl)cc1)c1ccccn1 (centres undefined) [Carbinoxamine maleate salt],LBPA endosome anti-LBPA integrated intensity (z-score),A431 [1],-0.697
same,LBPA endosome anti-LBPA integrated intensity (z-score),HeLa MZ [2],-0.856
same,whole-cell filipin (z-score),A431 [3],-0.5
same,whole-cell filipin (z-score),HeLa MZ [4],-0.502
same,filipin (z-score),A431 [5],-0.442
same,filipin (z-score),HeLa MZ [6],-0.169
NS(=O)(=O)c1cc(C(=O)O)cc(N2CCCC2)c1Oc1ccccc1 [Piretanide],LBPA endosome anti-LBPA integrated intensity (z-score),A431 [1],-0.606
same,LBPA endosome anti-LBPA integrated intensity (z-score),HeLa MZ [2],-1.16
same,whole-cell filipin (z-score),A431 [3],-0.2
same,whole-cell filipin (z-score),HeLa MZ [4],0.517
same,filipin (z-score),A431 [5],-0.411
same,filipin (z-score),HeLa MZ [6],-0.576
CCCC(=O)Nc1ncnc2c1ncn2[C@@H]1O[C@@H]2COP(=O)(O)O[C@H]2[C@H]1OC(=O)CCC [Bucladesine sodium salt],LBPA endosome anti-LBPA integrated intensity (z-score),A431 [1],-0.466
same,LBPA endosome anti-LBPA integrated intensity (z-score),HeLa MZ [2],-0.34
same,whole-cell filipin (z-score),A431 [3],-0.132
same,whole-cell filipin (z-score),HeLa MZ [4],0.0614
same,filipin (z-score),A431 [5],-0.405
same,filipin (z-score),HeLa MZ [6],-0.372
CC12CC3CC(C)(C1)CC(N)(C3)C2 [Memantine Hydrochloride],LBPA endosome anti-LBPA integrated intensity (z-score),A431 [1],-0.449
same,LBPA endosome anti-LBPA integrated intensity (z-score),HeLa MZ [2],0.231
same,whole-cell filipin (z-score),A431 [3],0.233
same,whole-cell filipin (z-score),HeLa MZ [4],0.438
same,filipin (z-score),A431 [5],-0.349
same,filipin (z-score),HeLa MZ [6],-0.0275
COc1c(O[C@@H]2O[C@H](CO)[C@@H](O)[C@H](O)[C@H]2O)cc2c(c1OC)-c1ccc(SC)c(=O)cc1[C@@H](NC(C)=O)CC2 [Thiocolchicoside],LBPA endosome anti-LBPA integrated intensity (z-score),A431 [1],-0.551
same,LBPA endosome anti-LBPA integrated intensity (z-score),HeLa MZ [2],-0.233
same,whole-cell filipin (z-score),A431 [3],-0.589
same,whole-cell filipin (z-score),HeLa MZ [4],-0.789
same,filipin (z-score),A431 [5],-0.477
same,filipin (z-score),HeLa MZ [6],-0.471
CC(C(=O)O)c1cccc(Oc2ccccc2)c1 (centres undefined) [Fenoprofen calcium salt dihydrate],LBPA endosome anti-LBPA integrated intensity (z-score),A431 [1],-0.519
same,LBPA endosome anti-LBPA integrated intensity (z-score),HeLa MZ [2],-0.608
same,whole-cell filipin (z-score),A431 [3],-0.389
same,whole-cell filipin (z-score),HeLa MZ [4],-0.428
same,filipin (z-score),A431 [5],-0.476
same,filipin (z-score),HeLa MZ [6],-0.491
O=C1CC2(CCCC2)CC(=O)N1CCCCN1CCN(c2ncccn2)CC1 [Buspirone hydrochloride],LBPA endosome anti-LBPA integrated intensity (z-score),A431 [1],-0.302
same,LBPA endosome anti-LBPA integrated intensity (z-score),HeLa MZ [2],-0.586
same,whole-cell filipin (z-score),A431 [3],0.536
same,whole-cell filipin (z-score),HeLa MZ [4],0.427
same,filipin (z-score),A431 [5],-0.00788
same,filipin (z-score),HeLa MZ [6],0.293
CCN(CC)CC#CCOC(=O)C(O)(c1ccccc1)C1CCCCC1 (centres undefined) [Oxybutynin chloride],LBPA endosome anti-LBPA integrated intensity (z-score),A431 [1],0.579
same,LBPA endosome anti-LBPA integrated intensity (z-score),HeLa MZ [2],1.7
same,whole-cell filipin (z-score),A431 [3],0.833
same,whole-cell filipin (z-score),HeLa MZ [4],0.613
same,filipin (z-score),A431 [5],0.892
same,filipin (z-score),HeLa MZ [6],1.15
Nc1nc(O)c2ncn(CCC(CO)CO)c2n1 [Penciclovir],LBPA endosome anti-LBPA integrated intensity (z-score),A431 [1],-0.596
same,LBPA endosome anti-LBPA integrated intensity (z-score),HeLa MZ [2],-1.08
same,whole-cell filipin (z-score),A431 [3],-0.223
same,whole-cell filipin (z-score),HeLa MZ [4],0.234
same,filipin (z-score),A431 [5],-0.512
same,filipin (z-score),HeLa MZ [6],-0.438
CC1Cc2ccccc2N1NC(=O)c1ccc(Cl)c(S(N)(=O)=O)c1 (centres undefined) [Indapamide],LBPA endosome anti-LBPA integrated intensity (z-score),A431 [1],-0.302
same,LBPA endosome anti-LBPA integrated intensity (z-score),HeLa MZ [2],0.5
same,whole-cell filipin (z-score),A431 [3],-0.729
same,whole-cell filipin (z-score),HeLa MZ [4],-0.419
same,filipin (z-score),A431 [5],-0.453
same,filipin (z-score),HeLa MZ [6],-0.438
Cc1c(N)c(=O)n(-c2ccccc2)n1C [Ampyrone],LBPA endosome anti-LBPA integrated intensity (z-score),A431 [1],-0.478
same,LBPA endosome anti-LBPA integrated intensity (z-score),HeLa MZ [2],-0.409
same,whole-cell filipin (z-score),A431 [3],-0.998
same,whole-cell filipin (z-score),HeLa MZ [4],-1.26
same,filipin (z-score),A431 [5],-0.379
same,filipin (z-score),HeLa MZ [6],-0.625
OCCN1C[C@H](O)[C@@H](O)[C@H](O)[C@H]1CO [Miglitol],LBPA endosome anti-LBPA integrated intensity (z-score),A431 [1],-0.534
same,LBPA endosome anti-LBPA integrated intensity (z-score),HeLa MZ [2],-0.285
same,whole-cell filipin (z-score),A431 [3],-0.628
same,whole-cell filipin (z-score),HeLa MZ [4],-0.643
same,filipin (z-score),A431 [5],-0.487
same,filipin (z-score),HeLa MZ [6],-0.578
CC[C@H](C)C(=O)O[C@H]1CCC=C2C=C[C@H](C)[C@H](CC[C@@H]3C[C@@H](O)CC(=O)O3)[C@H]21 [Mevastatin],LBPA endosome anti-LBPA integrated intensity (z-score),A431 [1],-1.03
same,LBPA endosome anti-LBPA integrated intensity (z-score),HeLa MZ [2],-2.17
same,whole-cell filipin (z-score),A431 [3],-1
same,whole-cell filipin (z-score),HeLa MZ [4],-0.345
same,filipin (z-score),A431 [5],-0.746
same,filipin (z-score),HeLa MZ [6],-0.0775
CCCCC(C)(O)C/C=C/[C@H]1[C@H](O)CC(=O)[C@@H]1CCCCCCC(=O)OC (mixture of isomers) [Misoprostol],LBPA endosome anti-LBPA integrated intensity (z-score),A431 [1],-0.446
same,LBPA endosome anti-LBPA integrated intensity (z-score),HeLa MZ [2],-0.811
same,whole-cell filipin (z-score),A431 [3],0.395
same,whole-cell filipin (z-score),HeLa MZ [4],-0.741
same,filipin (z-score),A431 [5],-0.436
same,filipin (z-score),HeLa MZ [6],-0.608
O=C(OCCOCCO)c1ccccc1Nc1cccc(C(F)(F)F)c1 [Etofenamate],LBPA endosome anti-LBPA integrated intensity (z-score),A431 [1],-0.474
same,LBPA endosome anti-LBPA integrated intensity (z-score),HeLa MZ [2],-0.295
same,whole-cell filipin (z-score),A431 [3],-0.883
same,whole-cell filipin (z-score),HeLa MZ [4],-1.24
same,filipin (z-score),A431 [5],-0.564
same,filipin (z-score),HeLa MZ [6],-0.692
CC(N)CCCC(C)(C)O (centres undefined) [Heptaminol hydrochloride],LBPA endosome anti-LBPA integrated intensity (z-score),A431 [1],-0.451
same,LBPA endosome anti-LBPA integrated intensity (z-score),HeLa MZ [2],-1.1
same,whole-cell filipin (z-score),A431 [3],-0.647
same,whole-cell filipin (z-score),HeLa MZ [4],-0.285
same,filipin (z-score),A431 [5],-0.442
same,filipin (z-score),HeLa MZ [6],-0.477
